Screens as filed in PubChem.
This is one part of a sample in which hits are shown more often than they occur.
MLL CXXC-DNA inh = qHTS Fluorescence Polarization Assay for Inhibitors of MLL CXXC domain - DNA interaction; Potency, µM (doses to about 115 µM), for the others: at the highest dose activity change, negative = inhibition, usual class: inhibitors; actives 0.037% (n = 290,000); MLL-CXXC / FITC-HOXA9 DNA fluorescence polarization; active = well fitted inhibition curve with a large enough effect in the polarisation, with a control signal flat, not every such curve was filed as active; inconclusive = small, poorly fitted or top-dose-only effect, or effect the other way, or a change in a side signal; inactive = no such curve, though single readings can be large or run the other way; the % refers to the polarisation; also: potency is read from the fitted curve at half-maximal effect
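Fluorescence polarization: 7 uM MLL-CXXC (stock) preincubated 5 min with compounds, then 50 nM fluorescein-HOX-A9 DNA (stock) added; 30 min ambient. Buffer 50 mM Tris-HCl pH 7.5, 50 mM NaCl, 1 mM DTT, 0.05% BSA.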
Menin-MLL TR inh = qHTS Assay for Inhibitors Targeting the Menin-MLL Interaction in MLL Related Leukemias: Competition With Texas Red Labeled MLL-derived Mutant Peptide. actives 0.23% (n = 270,000). O00255. Menin + Texas Red MLL mutant peptide, fluorescence polarization. AID 1768, 2009. Potency, µM (titrated, usually from 61.6 µM), inactives show at the top dose FP activity change, negative = inhibition, actives largely listed as inhibitors; active = well fitted inhibition curve with a large enough effect in the polarisation, with a control signal flat, not every such curve was filed as active; inconclusive = small, poorly fitted or top-dose-only effect, or effect the other way, or a change in a side signal; inactive = no such curve, though single readings can be large or run the other way; the % refers to the polarisation; also: potency is read from the fitted curve at half-maximal effect; % of control where 0% means no effect
Menin-MLL FL inh = qHTS Assay for Inhibitors Targeting the Menin-MLL Interaction in MLL Related Leukemias: Competition With Fluorescein Labeled MLL-derived Peptide | Fluorescence polarization, fluorescein-MLL peptide displacement from menin | FP activity change, % at 61.4 µM | 290,000 tested, under 10 active | AID 1766, 2009; active = well fitted curve in the direction sought with a large enough effect in the polarisation, not every such curve was filed as active; inconclusive = small, poorly fitted or top-dose-only effect, or effect the other way, or a change in a side signal; inactive = no such curve, though single readings can be large or run the other way; the % refers to the polarisation; also: % of control where 0% means no effect
MLL CXXC Fl = qHTS Fluorescence Polarization (FP) Assay for Inhibitors of MLL CXXC domain - DNA interaction: Fluorescein FP; MLL CXXC-DNA binding, fluorescein FP; AID 624160, 2012; Potency, µM (highest dose often 345 µM), without a hit: top-dose activity change, negative = inhibition, most hits filed as inhibitors; shares compounds with MLL CXXC-DNA inh; actives 70% (n = 200); also: potency is read from the fitted curve at half-maximal effect; nearly all actives have a fitted effect of over 80% in size
MLL CXXC FP-TR = qHTS Fluorescence Polarization (FP) Assay for Inhibitors of MLL CXXC domain - DNA interaction: Texas Red FP | MLL CXXC-DNA binding, Texas Red fluorescence polarization | AID 624161, 2012 | Potency, µM (doses to about 345 µM), for the others: at the top dose activity change, negative = inhibition, usual class: inhibitors | actives 40% (n = 200) | shares compounds with MLL CXXC-DNA inh; also: potency is read from the fitted curve at half-maximal effect; % is scaled to controls: 0 for no effect and ±100 for the full control effect; nearly all actives have a fitted effect of over 75% in size
MLL CXXC TRF = qHTS Fluorescence Polarization (FP) Assay for Inhibitors of MLL CXXC domain - DNA interaction: HTRF Assay | shares compounds with MLL CXXC-DNA inh | MLL CXXC-DNA binding, HTRF, biochemical | Potency, µM (titrated, usually from 172 µM), inactives show at the highest dose activity change, negative = inhibition, actives largely listed as inhibitors | actives 30% (n = 210); also: % is scaled to controls: 0 for no effect and ±100 for the full control effect; nearly all actives have a fitted effect of over 80% in size
* marks the source's active call; other numbers are inactive results. Unless noted, calls follow the shape of the dose curve; as a rule, active = well fitted inhibition curve with a large enough effect; inconclusive = small, poorly fitted or top-dose-only effect; inactive = no such curve, though single readings can be large or run the other way.

`COc1ccccc1-c1cc(C(=O)NC(C)C)no1` gave MLL CXXC-DNA inh -4.3% and Menin-MLL FL inh 0.1.
`O=C(O)c1cccc(N2C(=O)c3cccc4cccc(c34)C2=O)c1` gave MLL CXXC-DNA inh -7.8%, Menin-MLL TR inh 17.8% and Menin-MLL FL inh -2.2.
Screening Cc1cc(C=O)c(C)n1-c1sc2c(c1C(=O)O)CCCC2 returned MLL CXXC-DNA inh 6.0%, Menin-MLL TR inh -0.3% and Menin-MLL FL inh 2.5.
`O=C(Cn1c(=O)oc2cc(S(=O)(=O)N3CCCCCC3)ccc21)NC1CCCCCCC1` gave MLL CXXC-DNA inh 0.9%, Menin-MLL TR inh -7.1% and Menin-MLL FL inh 0.8.
Screening Cc1ccc2c(c1)C(=O)c1c(C(=O)O)cccc1-2 returned MLL CXXC-DNA inh 16.2%, Menin-MLL TR inh 6.6% and Menin-MLL FL inh 1.7.
For CC(C)[C@H](NC(=O)[C@@H]1CSSC[C@H](NC(=O)[C@H](CC(=O)O)NC(=O)[C@H](C)NC(=O)[C@@H](NC(=O)CNC(=O)[C@H](C)N)[C@@H](C)O)C(=O)N[C@@H](Cc2ccccc2)C(=O)N[C@@H](Cc2c[nH]c3ccccc23)C(=O)N[C@@H](CCCCN)C(=O)N[C@@H](Cc2ccc(O)cc2)C(=O)N1)C(=O)O the results were Menin-MLL TR inh -10.5% and Menin-MLL FL inh 1.7.
For O=C1C(Cl)=C(NS(=O)(=O)c2ccc([N+](=O)[O-])cc2)C(=O)c2ccccc21 the results were MLL CXXC-DNA inh 50.1µM*, Menin-MLL FL inh -2.2, MLL CXXC Fl 56.5µM*, MLL CXXC FP-TR 100µM* and MLL CXXC TRF 76.9µM*.
`CC(=O)N[C@@H](CCCNC(=N)N)C(=O)N[C@H](CC1CCCCC1)C(=O)N[C@@H]1CCC2SC[C@@H](C(=O)N[C@H](CCCNC(=N)N)C(=O)N[C@H](Cc3ccc(Cl)cc3)C(N)=O)N2C1=O` (stereo partly specified) gave Menin-MLL TR inh -1.8% and Menin-MLL FL inh 0.0.
`Cc1cc[n+](-c2[nH]c(=O)sc2/C=N/NC([S-])=Nc2ccccc2)cc1` gave MLL CXXC-DNA inh -22.2%, Menin-MLL TR inh 9.6% and Menin-MLL FL inh inconclusive.
`O=c1[nH]c(-[n+]2ccccc2)c(/C=N/NC([S-])=Nc2ccccc2)s1` gave MLL CXXC-DNA inh 35.5µM*, Menin-MLL FL inh inconclusive, MLL CXXC Fl inconclusive, MLL CXXC FP-TR inconclusive and MLL CXXC TRF 30.5%.
CC(C)(C)OC(=O)N1C=CCC1CN1C(=O)COCC1=O (stereo unspecified) was read as Menin-MLL TR inh -3.7% and Menin-MLL FL inh 6.8.
`O=C(O)c1cc(N(Cc2ccccc2O)Cc2ccccc2O)ccc1O` gave Menin-MLL TR inh inconclusive and Menin-MLL FL inh -7.2.
Screening COc1ccc([C@H]2OCC3C2CO[C@@H]3c2ccc(OC)c(OC)c2)cc1OC (stereo partly specified) returned Menin-MLL TR inh -14.3% and Menin-MLL FL inh -1.4.
For O=C(NC(NC(=S)Nc1ccc(F)c([N+](=O)[O-])c1)C(Cl)(Cl)Cl)C(c1ccccc1)c1ccccc1 (stereo unspecified) the results were Menin-MLL TR inh inconclusive and Menin-MLL FL inh -1.9.
For O=[N+]([O-])c1ccc(Oc2ccc(S(=O)(=O)Nc3ccccc3)cc2)cc1 the results were MLL CXXC-DNA inh -4.1%, Menin-MLL TR inh inconclusive and Menin-MLL FL inh 2.7.
For C=C[C@]1(C)Cc2occ(C)c2C[C@H]1C(=C)C(=O)O the results were Menin-MLL TR inh -9.1% and Menin-MLL FL inh 3.3.
`COc1ccc2occ(C(=O)c3ccc(N)cc3)c2c1` gave MLL CXXC-DNA inh inconclusive, Menin-MLL TR inh 25.6%, Menin-MLL FL inh 3.8, MLL CXXC Fl 36.8%, MLL CXXC FP-TR 35.7% and MLL CXXC TRF -1.1%.
Screening Cn1nc(-c2ccc(Cl)cc2)nc2c(=O)n(C)c(=O)nc1-2 returned MLL CXXC-DNA inh 31.6µM*, Menin-MLL TR inh inconclusive, Menin-MLL FL inh inconclusive, MLL CXXC Fl 142µM*, MLL CXXC FP-TR inconclusive and MLL CXXC TRF 48.2%.
For O=C(COC(=O)c1ccco1)Nc1nc2c(F)c(F)c(F)cc2s1 the results were MLL CXXC-DNA inh 0.3%, Menin-MLL TR inh inconclusive and Menin-MLL FL inh 1.5.
For CCN(C/C=C/C#CC(C)(C)C)Cc1cccc(OCc2cc(-c3ccsc3)cs2)c1 the results were Menin-MLL TR inh 7.7% and Menin-MLL FL inh -1.5.
COc1ccc(C2CC(c3ccccc3O)=NN2C(=O)c2ccccc2)cc1OC (stereo unspecified) was read as MLL CXXC-DNA inh inconclusive, Menin-MLL TR inh -0.5% and Menin-MLL FL inh 2.9.
For O=C(O)/C=C/C(=O)c1c(-c2ccccc2)[nH]c2ccccc12 the results were MLL CXXC-DNA inh inconclusive, Menin-MLL TR inh 80.4%, Menin-MLL FL inh 5.2, MLL CXXC Fl 7.11µM*, MLL CXXC FP-TR 159µM* and MLL CXXC TRF 48.5µM*.
Screening COc1ccc(NC(=O)c2cc(=O)[nH]c3ccccc23)cc1 returned MLL CXXC-DNA inh -3.1%, Menin-MLL TR inh -13.6% and Menin-MLL FL inh -10.2.
S=C(NC1CCCCC1)N1CCN(C2CCCCC2)CC1 was read as MLL CXXC-DNA inh inconclusive, Menin-MLL TR inh inconclusive, Menin-MLL FL inh -10.5, MLL CXXC Fl inconclusive, MLL CXXC FP-TR 13.7% and MLL CXXC TRF -0.3%.
Screening Nc1cc(C(=O)O)c(N)c2c1C(=O)c1ccccc1C2=O returned MLL CXXC-DNA inh 31.6µM*, Menin-MLL FL inh inconclusive, MLL CXXC Fl 113µM*, MLL CXXC FP-TR 40µM* and MLL CXXC TRF 149.7%.
`CCOC(=O)c1c(NC(C)=O)sc2c(OCCN(CC)CC)c(Br)ccc12` gave MLL CXXC-DNA inh 35.5µM*, Menin-MLL TR inh inconclusive, Menin-MLL FL inh 1.6, MLL CXXC Fl 113µM*, MLL CXXC FP-TR 4.9% and MLL CXXC TRF 2.1%.
Screening COc1ccc(C(C[N+](=O)[O-])C2(c3ccc(OC)c(OC)c3)C(=O)c3ccccc3C2=O)cc1 (stereo unspecified) returned MLL CXXC-DNA inh inconclusive, Menin-MLL TR inh 10.0%, Menin-MLL FL inh 2.1, MLL CXXC Fl 25.3%, MLL CXXC FP-TR 18.0% and MLL CXXC TRF 23.3%.
